{"source": "PubChem BioAssay (NCI)", "note": "Compounds without any hit were thinned out: in the full panel of roughly 83,000, 20% have a hit.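 How to read the values: 0–100, growth inhibition (40 = 60% inhibited); 0, no net growth; -100 to 0, cell death (-40 = 40% of starting cells died; -100 = all dead).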 The source made the active and inactive calls. How the source made its calls: active means growth percent below 10; inactive means the rest.", "data": [{"test_system": "UACC-62 melanoma", "assay": "NCI-60 one-dose screen, 48 h (100 = growth as untreated, 0 = no growth, -100 = all killed)", "conditions": "10 µM unless noted", "values": [{"compound": "COc1ccc(C/C(=C(\\C)c2ccc(OCCN3CCCC3)cc2)c2ccc(OCCN3CCCC3)cc2)cc1", "growth": "-55.6% (active)"}, {"compound": "CCOC(=O)Oc1c(OC)cc(C(=O)c2ccc(OC)c(O)c2OC)cc1OC", "growth": "34.3% (inactive)"}, {"compound": "CCCCOc1ccc(/C(C)=N/Nc2cc(C)nc3ccc(Br)cc23)cc1", "growth": "98.5% (inactive)"}, {"compound": "O=[N+]([O-])c1cc(Br)c2cccc3c2c1CC3", "growth": "89% (inactive)"}, {"compound": "CC(Oc1ccc(C(=O)O)cc1C(F)(F)F)c1ccc(Oc2ccccc2)cn1", "note": "(stereo unspecified)", "growth": "91.8% (inactive)"}, {"compound": "CCN1CCN(CCNc2nccc(-c3c(-c4cccc(OC)c4)nc4occn34)n2)S1(=O)=O", "growth": "27.5% (inactive)"}, {"compound": "Cn1c2ccccc2c2c3c(c4c5ccccc5n(C)c4c21)C(=O)OC3", "growth": "88.6% (inactive)"}, {"compound": "COc1cc2c(cc1OC)C(=O)/C(=C/c1cc(C)c(O)c(C)c1)S2", "growth": "43.3% (inactive)"}, {"compound": "O=C(/C=C/c1ccc(F)cc1)c1ccc(NC(=O)N2CCN(c3cc4c(cc3F)c(=O)c(C(=O)O)cn4C3CC3)CC2)cc1", "growth": "78.2% (inactive)"}, {"compound": "O=C1c2ccc3c4c(ccc(c24)C(=O)N1CCCNCc1ccccc1Cl)C(=O)N(CCCNCc1ccccc1Cl)C3=O", "growth": "-59.5% (active)"}, {"compound": "Cc1cccc(NC(=O)Nc2ccc(-n3cnc4cc(-c5ccc(O)cc5)ccc43)cc2)c1", "growth": "27.3% (inactive)"}, {"compound": "c1ccc(-c2cn3c(ccc4ccccc43)n2)cc1", "growth": "43.5% (inactive)"}, {"compound": "COc1cc2oc(-c3cccc(C(=O)Nc4ccccc4)c3)cc(=O)c2c(O)c1OC", "growth": "38.9% (inactive)"}, {"compound": "Cc1ccc(/C=N/NC(=O)CSc2nc3ccccc3c(=O)n2Cc2ccc(S(N)(=O)=O)cc2)cc1", "growth": "78.1% (inactive)"}, {"compound": "C#CCNC(=O)c1cccc2c1cc(C)n2-c1nc2c(c(NCc3ccccc3)n1)CCCC2", "growth": "-60.6% (active)"}, {"compound": "COc1ccccc1NC(=O)C1CC(c2ccc(F)cc2)=NO1", "note": "(stereo unspecified)", "growth": "96% (inactive)"}, {"compound": "O=C1Nc2cc(-c3ccc(NC(=O)c4ccccc4)cc3)ccc2/C1=C/c1ccc[nH]1", "growth": "98.4% (inactive)"}, {"compound": "C=CC(=O)N[C@@H](/C=C/C(=O)OCC)Cc1ccc(-c2cc(Cl)cc(Cl)c2)cc1", "growth": "9% (active)"}, {"compound": "Cc1ccc(NC(=O)c2cc(-c3nc4ccccc4s3)c(=O)n(NS(=O)(=O)c3ccc(Cl)cc3)c2N)cc1", "growth": "93.2% (inactive)"}, {"compound": "O=C1Nc2cc(-c3ccc(NC(=O)C4CC4)cc3)ccc2/C1=C/c1ccc[nH]1", "growth": "110% (inactive)"}, {"compound": "O=S(=O)(NCCNc1nccc(-c2c(-c3cccc(F)c3)nc3sccn23)n1)c1ccccc1", "growth": "24.9% (inactive)"}, {"compound": "O=C(NCCNc1nccc(-c2c(-c3cccc(F)c3)nc3sccn23)n1)c1ccc(Cl)cc1", "growth": "14.7% (inactive)"}, {"compound": "COc1cc2oc(-c3cccc(C(=O)Nc4ccc(Cl)cc4)c3)cc(=O)c2c(O)c1OC", "growth": "42.7% (inactive)"}, {"compound": "O=C1OC(Cc2ccccc2)C1c1ccccc1", "note": "(stereo unspecified)", "growth": "94.2% (inactive)"}, {"compound": "CC(=O)Nc1ccc(-n2cnc3cc(-c4ccc(OCCN5CCCCC5)cc4)ccc32)cc1", "growth": "120% (inactive)"}, {"compound": "O=C(N/N=C/c1ccc(Oc2ccccc2)cc1)c1cnn2c1NC(c1ccccc1)C2", "note": "(stereo unspecified)", "growth": "6.85% (active)"}, {"compound": "CCN(CC)CC[n+]1cc2cc(OC)c(OC)cc2c2ccc3cc4c(cc3c21)OCO4", "growth": "31.7% (inactive)"}, {"compound": "O=Cc1cc2ccccc2nc1Oc1ccc(C(F)(F)F)cc1", "growth": "72.5% (inactive)"}, {"compound": "Cc1cc2nc3c4cc(C=O)ccc4n(CCN(C)C)c3nc2cc1C", "growth": "21.5% (inactive)"}, {"compound": "N#Cc1cccc(-c2ccc3c(c2)NC(=O)/C3=C\\c2ccc[nH]2)c1", "growth": "42.7% (inactive)"}, {"compound": "CCc1c(Cl)nc(N)nc1Nc1ccc(C)c(C)c1", "growth": "92.8% (inactive)"}, {"compound": "COc1cc(NC(C)CCCNC(=O)CCC(=O)NCCCNCCCCCCCCCCNCCCNC(=O)CCC(=O)NCCCC(C)Nc2cc(OC)cc3cccnc23)c2ncccc2c1", "note": "(stereo unspecified)", "growth": "89.4% [8 µM] (inactive)"}, {"compound": "Cc1ccccc1NS(=O)(=O)c1cccc(C(=O)Nc2ccc(Br)cc2)c1", "growth": "25.9% [25 µM] (inactive)"}, {"compound": "COc1cc(/C=C\\C(=O)O)ccc1OCc1ccccc1", "growth": "93.2% (inactive)"}, {"compound": "CCCCCCCCOc1ccc(/C=N/Nc2cc(C)nc3ccc(Br)cc23)cc1", "growth": "92.7% (inactive)"}, {"compound": "S=c1cc(S)c2cc(Br)ccc2[nH]1", "growth": "83.4% (inactive)"}, {"compound": "CCOC(=O)CSc1nc2ccccc2c(=O)n1Cc1ccc(S(N)(=O)=O)cc1", "growth": "94.4% (inactive)"}, {"compound": "C=C1C(=O)O[C@H]2[C@H]1CC/C(COC(=O)NCc1c[nH]c3ccc(Cl)cc13)=C\\CC[C@@]1(C)O[C@@H]21", "growth": "-73.8% (active)"}]}, {"test_system": "LOX IMVI melanoma", "assay": "NCI-60 one-dose screen, 48 h (100 = growth as untreated, 0 = no growth, -100 = all killed)", "conditions": "10 µM unless noted", "values": [{"compound": "COc1ccc(C/C(=C(\\C)c2ccc(OCCN3CCCC3)cc2)c2ccc(OCCN3CCCC3)cc2)cc1", "growth": "-92.5% (active)"}, {"compound": "CCOC(=O)Oc1c(OC)cc(C(=O)c2ccc(OC)c(O)c2OC)cc1OC", "growth": "49.7% (inactive)"}, {"compound": "CCCCOc1ccc(/C(C)=N/Nc2cc(C)nc3ccc(Br)cc23)cc1", "growth": "33.9% (inactive)"}, {"compound": "O=[N+]([O-])c1cc(Br)c2cccc3c2c1CC3", "growth": "109% (inactive)"}, {"compound": "CC(Oc1ccc(C(=O)O)cc1C(F)(F)F)c1ccc(Oc2ccccc2)cn1", "note": "(stereo unspecified)", "growth": "97% (inactive)"}, {"compound": "CCN1CCN(CCNc2nccc(-c3c(-c4cccc(OC)c4)nc4occn34)n2)S1(=O)=O", "growth": "76.6% (inactive)"}, {"compound": "Cn1c2ccccc2c2c3c(c4c5ccccc5n(C)c4c21)C(=O)OC3", "growth": "88.2% (inactive)"}, {"compound": "COc1cc2c(cc1OC)C(=O)/C(=C/c1cc(C)c(O)c(C)c1)S2", "growth": "44.2% (inactive)"}, {"compound": "O=C(/C=C/c1ccc(F)cc1)c1ccc(NC(=O)N2CCN(c3cc4c(cc3F)c(=O)c(C(=O)O)cn4C3CC3)CC2)cc1", "growth": "83.7% (inactive)"}, {"compound": "O=C1c2ccc3c4c(ccc(c24)C(=O)N1CCCNCc1ccccc1Cl)C(=O)N(CCCNCc1ccccc1Cl)C3=O", "growth": "-53.7% (active)"}, {"compound": "Cc1cccc(NC(=O)Nc2ccc(-n3cnc4cc(-c5ccc(O)cc5)ccc43)cc2)c1", "growth": "30.6% (inactive)"}, {"compound": "c1ccc(-c2cn3c(ccc4ccccc43)n2)cc1", "growth": "52.3% (inactive)"}, {"compound": "COc1cc2oc(-c3cccc(C(=O)Nc4ccccc4)c3)cc(=O)c2c(O)c1OC", "growth": "88.1% (inactive)"}, {"compound": "Cc1ccc(/C=N/NC(=O)CSc2nc3ccccc3c(=O)n2Cc2ccc(S(N)(=O)=O)cc2)cc1", "growth": "82.9% (inactive)"}, {"compound": "C#CCNC(=O)c1cccc2c1cc(C)n2-c1nc2c(c(NCc3ccccc3)n1)CCCC2", "growth": "-86.6% (active)"}, {"compound": "COc1ccccc1NC(=O)C1CC(c2ccc(F)cc2)=NO1", "note": "(stereo unspecified)", "growth": "95.5% (inactive)"}, {"compound": "O=C1Nc2cc(-c3ccc(NC(=O)c4ccccc4)cc3)ccc2/C1=C/c1ccc[nH]1", "growth": "96.2% (inactive)"}, {"compound": "C=CC(=O)N[C@@H](/C=C/C(=O)OCC)Cc1ccc(-c2cc(Cl)cc(Cl)c2)cc1", "growth": "36.6% (inactive)"}, {"compound": "Cc1ccc(NC(=O)c2cc(-c3nc4ccccc4s3)c(=O)n(NS(=O)(=O)c3ccc(Cl)cc3)c2N)cc1", "growth": "102% (inactive)"}, {"compound": "O=C1Nc2cc(-c3ccc(NC(=O)C4CC4)cc3)ccc2/C1=C/c1ccc[nH]1", "growth": "95.1% (inactive)"}, {"compound": "O=S(=O)(NCCNc1nccc(-c2c(-c3cccc(F)c3)nc3sccn23)n1)c1ccccc1", "growth": "36.3% (inactive)"}, {"compound": "O=C(NCCNc1nccc(-c2c(-c3cccc(F)c3)nc3sccn23)n1)c1ccc(Cl)cc1", "growth": "43.4% (inactive)"}, {"compound": "COc1cc2oc(-c3cccc(C(=O)Nc4ccc(Cl)cc4)c3)cc(=O)c2c(O)c1OC", "growth": "69.8% (inactive)"}, {"compound": "O=C1OC(Cc2ccccc2)C1c1ccccc1", "note": "(stereo unspecified)", "growth": "99.3% (inactive)"}, {"compound": "CC(=O)Nc1ccc(-n2cnc3cc(-c4ccc(OCCN5CCCCC5)cc4)ccc32)cc1", "growth": "86.8% (inactive)"}, {"compound": "O=C(N/N=C/c1ccc(Oc2ccccc2)cc1)c1cnn2c1NC(c1ccccc1)C2", "note": "(stereo unspecified)", "growth": "57.2% (inactive)"}, {"compound": "CCN(CC)CC[n+]1cc2cc(OC)c(OC)cc2c2ccc3cc4c(cc3c21)OCO4", "growth": "-85.8% (active)"}, {"compound": "O=Cc1cc2ccccc2nc1Oc1ccc(C(F)(F)F)cc1", "growth": "74.3% (inactive)"}, {"compound": "Cc1cc2nc3c4cc(C=O)ccc4n(CCN(C)C)c3nc2cc1C", "growth": "-40.5% (active)"}, {"compound": "N#Cc1cccc(-c2ccc3c(c2)NC(=O)/C3=C\\c2ccc[nH]2)c1", "growth": "66.1% (inactive)"}, {"compound": "CCc1c(Cl)nc(N)nc1Nc1ccc(C)c(C)c1", "growth": "85.7% (inactive)"}, {"compound": "COc1cc(NC(C)CCCNC(=O)CCC(=O)NCCCNCCCCCCCCCCNCCCNC(=O)CCC(=O)NCCCC(C)Nc2cc(OC)cc3cccnc23)c2ncccc2c1", "note": "(stereo unspecified)", "growth": "51.1% [8 µM] (inactive)"}, {"compound": "Cc1ccccc1NS(=O)(=O)c1cccc(C(=O)Nc2ccc(Br)cc2)c1", "growth": "39.2% [25 µM] (inactive)"}, {"compound": "COc1cc(/C=C\\C(=O)O)ccc1OCc1ccccc1", "growth": "95.7% (inactive)"}, {"compound": "CCCCCCCCOc1ccc(/C=N/Nc2cc(C)nc3ccc(Br)cc23)cc1", "growth": "22.4% (inactive)"}, {"compound": "S=c1cc(S)c2cc(Br)ccc2[nH]1", "growth": "95.9% (inactive)"}, {"compound": "CCOC(=O)CSc1nc2ccccc2c(=O)n1Cc1ccc(S(N)(=O)=O)cc1", "growth": "95.9% (inactive)"}, {"compound": "C=C1C(=O)O[C@H]2[C@H]1CC/C(COC(=O)NCc1c[nH]c3ccc(Cl)cc13)=C\\CC[C@@]1(C)O[C@@H]21", "growth": "-76.3% (active)"}]}]}
